# Reference: ChEMBL document CHEMBL1961873, “Compounds: GSK PKIS; Assays: Nanosyn kinase panel” (2012)
# Legend:
# [1] = molecular target: Rho-associated protein kinase 1 (Homo sapiens) (UniProt Q13464); settings: at 1 µM;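 further: reported values are mean percent inhibition of ROCK1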
# [2] = molecular target: Rho-associated protein kinase 2 (Homo sapiens) (UniProt O75116); settings: at 0.1 µM
# [3] = molecular target: Rho-associated protein kinase 2 (Homo sapiens) (UniProt O75116); settings: at 1 µM
# [4] = molecular target: Ribosomal protein S6 kinase alpha-1 (Homo sapiens) (UniProt Q15418); settings: at 0.1 µM
# [5] = molecular target: Ribosomal protein S6 kinase alpha-1 (Homo sapiens) (UniProt Q15418); settings: at 1 µM
# [6] = molecular target: Ribosomal protein S6 kinase alpha-3 (Homo sapiens) (UniProt P51812); settings: at 0.1 µM
# [7] = molecular target: Ribosomal protein S6 kinase alpha-3 (Homo sapiens) (UniProt P51812); settings: at 1 µM
# [8] = molecular target: Ribosomal protein S6 kinase alpha-2 (Homo sapiens) (UniProt Q15349); settings: at 0.1 µM
# [9] = molecular target: Ribosomal protein S6 kinase alpha-2 (Homo sapiens) (UniProt Q15349); settings: at 1 µM
# [10] = molecular target: Ribosomal protein S6 kinase alpha-6 (Homo sapiens) (UniProt Q9UK32); settings: at 0.1 µM
# [11] = molecular target: Ribosomal protein S6 kinase alpha-6 (Homo sapiens) (UniProt Q9UK32); settings: at 1 µM
# [12] = molecular target: T1, Serine/threonine-protein kinase Sgk1 (Homo sapiens) (UniProt O00141); settings: at 0.1 µM
# T1 sequence (whole entry): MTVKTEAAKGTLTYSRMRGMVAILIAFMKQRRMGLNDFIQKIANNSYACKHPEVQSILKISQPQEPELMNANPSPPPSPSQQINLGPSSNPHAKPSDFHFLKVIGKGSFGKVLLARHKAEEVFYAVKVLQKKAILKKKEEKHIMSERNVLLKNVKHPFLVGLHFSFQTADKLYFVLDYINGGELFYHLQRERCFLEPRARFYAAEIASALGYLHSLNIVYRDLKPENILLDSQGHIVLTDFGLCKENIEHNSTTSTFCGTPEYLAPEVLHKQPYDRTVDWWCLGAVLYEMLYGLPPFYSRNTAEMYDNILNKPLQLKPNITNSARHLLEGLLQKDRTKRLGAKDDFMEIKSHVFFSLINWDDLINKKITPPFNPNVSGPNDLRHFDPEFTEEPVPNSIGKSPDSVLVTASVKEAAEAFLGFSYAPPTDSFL
# [13] = molecular target: T1, Serine/threonine-protein kinase Sgk1 (Homo sapiens); settings: at 1 µM
# [14] = molecular target: T2, Serine/threonine-protein kinase Sgk2 (Homo sapiens) (UniProt Q9HBY8); settings: at 0.1 µM
# T2 sequence (whole entry): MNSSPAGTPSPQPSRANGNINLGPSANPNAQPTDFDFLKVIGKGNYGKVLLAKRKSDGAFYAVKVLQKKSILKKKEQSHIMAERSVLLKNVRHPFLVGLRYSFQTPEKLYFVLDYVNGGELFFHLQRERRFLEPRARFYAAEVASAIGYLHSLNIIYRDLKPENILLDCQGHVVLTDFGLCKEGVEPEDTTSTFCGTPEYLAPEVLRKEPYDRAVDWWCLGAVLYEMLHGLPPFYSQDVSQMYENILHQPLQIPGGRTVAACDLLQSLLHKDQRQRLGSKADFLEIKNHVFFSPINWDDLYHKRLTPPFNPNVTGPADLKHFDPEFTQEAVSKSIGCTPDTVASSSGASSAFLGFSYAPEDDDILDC
# [15] = molecular target: T2, Serine/threonine-protein kinase Sgk2 (Homo sapiens); settings: at 1 µM
# [16] = molecular target: T3, Serine/threonine-protein kinase Sgk3 (Homo sapiens) (UniProt Q96BR1); settings: at 0.1 µM
# T3 sequence (whole entry): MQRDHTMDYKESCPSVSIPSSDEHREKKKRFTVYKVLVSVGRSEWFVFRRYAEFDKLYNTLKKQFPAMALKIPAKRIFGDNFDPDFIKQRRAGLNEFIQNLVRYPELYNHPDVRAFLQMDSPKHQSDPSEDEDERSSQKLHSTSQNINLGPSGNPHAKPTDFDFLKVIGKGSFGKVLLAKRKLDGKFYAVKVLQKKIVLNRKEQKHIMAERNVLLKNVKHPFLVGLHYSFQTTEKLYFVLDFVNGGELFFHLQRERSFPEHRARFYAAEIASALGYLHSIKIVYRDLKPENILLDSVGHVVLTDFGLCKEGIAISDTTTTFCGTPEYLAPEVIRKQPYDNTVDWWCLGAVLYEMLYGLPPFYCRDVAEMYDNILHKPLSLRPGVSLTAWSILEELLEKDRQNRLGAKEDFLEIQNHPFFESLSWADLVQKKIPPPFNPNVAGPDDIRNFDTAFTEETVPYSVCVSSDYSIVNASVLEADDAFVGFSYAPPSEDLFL
# [17] = molecular target: T3, Serine/threonine-protein kinase Sgk3 (Homo sapiens); settings: at 1 µM
# [18] = molecular target: 5'-AMP-activated protein kinase catalytic subunit alpha-1 (Homo sapiens) (UniProt Q13131); settings: at 0.1 µM
# [19] = molecular target: 5'-AMP-activated protein kinase catalytic subunit alpha-1 (Homo sapiens) (UniProt Q13131); settings: at 1 µM
# [20] = molecular target: 5'-AMP-activated protein kinase catalytic subunit alpha-2 (Homo sapiens) (UniProt P54646); settings: at 0.1 µM;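 further: mean inhibition measured on the AMPK complex of alpha2, beta1 and gamma1 subunits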
# 5'-AMP-activated protein kinase catalytic subunit alpha-2 (Homo sapiens), sequence (P54646 whole entry, looked up): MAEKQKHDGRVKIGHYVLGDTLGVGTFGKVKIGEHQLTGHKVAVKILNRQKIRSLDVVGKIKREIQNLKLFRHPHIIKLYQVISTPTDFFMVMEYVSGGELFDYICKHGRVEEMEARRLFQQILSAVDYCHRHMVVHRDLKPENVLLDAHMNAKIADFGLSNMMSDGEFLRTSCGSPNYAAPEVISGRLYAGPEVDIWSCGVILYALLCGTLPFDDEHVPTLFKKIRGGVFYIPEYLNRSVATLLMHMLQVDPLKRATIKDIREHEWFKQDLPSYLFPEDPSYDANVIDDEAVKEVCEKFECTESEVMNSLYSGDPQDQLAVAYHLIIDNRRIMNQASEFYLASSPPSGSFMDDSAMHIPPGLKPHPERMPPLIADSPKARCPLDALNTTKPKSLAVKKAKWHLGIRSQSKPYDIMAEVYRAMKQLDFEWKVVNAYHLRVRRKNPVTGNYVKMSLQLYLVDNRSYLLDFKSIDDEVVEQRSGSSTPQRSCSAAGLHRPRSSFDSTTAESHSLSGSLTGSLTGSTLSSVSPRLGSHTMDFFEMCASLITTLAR
# Ribosomal protein S6 kinase alpha-1 (Homo sapiens), sequence (Q15418 whole entry): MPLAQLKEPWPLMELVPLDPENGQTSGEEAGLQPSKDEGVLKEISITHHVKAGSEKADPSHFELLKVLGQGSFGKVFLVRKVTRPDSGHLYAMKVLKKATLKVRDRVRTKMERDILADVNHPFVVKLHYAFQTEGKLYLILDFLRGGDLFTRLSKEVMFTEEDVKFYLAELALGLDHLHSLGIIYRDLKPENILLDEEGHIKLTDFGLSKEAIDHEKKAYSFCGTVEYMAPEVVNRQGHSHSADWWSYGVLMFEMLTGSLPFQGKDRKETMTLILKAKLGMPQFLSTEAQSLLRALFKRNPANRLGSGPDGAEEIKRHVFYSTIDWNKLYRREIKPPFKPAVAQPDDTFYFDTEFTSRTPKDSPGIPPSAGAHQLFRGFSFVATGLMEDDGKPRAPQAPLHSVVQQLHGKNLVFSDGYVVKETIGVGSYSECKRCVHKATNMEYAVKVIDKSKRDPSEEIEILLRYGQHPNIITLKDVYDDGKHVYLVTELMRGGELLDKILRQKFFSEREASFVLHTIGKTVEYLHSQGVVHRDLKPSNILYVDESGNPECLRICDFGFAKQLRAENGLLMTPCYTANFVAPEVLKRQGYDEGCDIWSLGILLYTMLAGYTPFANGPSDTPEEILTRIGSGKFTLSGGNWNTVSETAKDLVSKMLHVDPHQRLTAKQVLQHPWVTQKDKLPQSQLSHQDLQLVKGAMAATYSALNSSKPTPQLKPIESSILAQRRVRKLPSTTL
# Rho-associated protein kinase 2 (Homo sapiens), sequence (O75116 whole entry, looked up): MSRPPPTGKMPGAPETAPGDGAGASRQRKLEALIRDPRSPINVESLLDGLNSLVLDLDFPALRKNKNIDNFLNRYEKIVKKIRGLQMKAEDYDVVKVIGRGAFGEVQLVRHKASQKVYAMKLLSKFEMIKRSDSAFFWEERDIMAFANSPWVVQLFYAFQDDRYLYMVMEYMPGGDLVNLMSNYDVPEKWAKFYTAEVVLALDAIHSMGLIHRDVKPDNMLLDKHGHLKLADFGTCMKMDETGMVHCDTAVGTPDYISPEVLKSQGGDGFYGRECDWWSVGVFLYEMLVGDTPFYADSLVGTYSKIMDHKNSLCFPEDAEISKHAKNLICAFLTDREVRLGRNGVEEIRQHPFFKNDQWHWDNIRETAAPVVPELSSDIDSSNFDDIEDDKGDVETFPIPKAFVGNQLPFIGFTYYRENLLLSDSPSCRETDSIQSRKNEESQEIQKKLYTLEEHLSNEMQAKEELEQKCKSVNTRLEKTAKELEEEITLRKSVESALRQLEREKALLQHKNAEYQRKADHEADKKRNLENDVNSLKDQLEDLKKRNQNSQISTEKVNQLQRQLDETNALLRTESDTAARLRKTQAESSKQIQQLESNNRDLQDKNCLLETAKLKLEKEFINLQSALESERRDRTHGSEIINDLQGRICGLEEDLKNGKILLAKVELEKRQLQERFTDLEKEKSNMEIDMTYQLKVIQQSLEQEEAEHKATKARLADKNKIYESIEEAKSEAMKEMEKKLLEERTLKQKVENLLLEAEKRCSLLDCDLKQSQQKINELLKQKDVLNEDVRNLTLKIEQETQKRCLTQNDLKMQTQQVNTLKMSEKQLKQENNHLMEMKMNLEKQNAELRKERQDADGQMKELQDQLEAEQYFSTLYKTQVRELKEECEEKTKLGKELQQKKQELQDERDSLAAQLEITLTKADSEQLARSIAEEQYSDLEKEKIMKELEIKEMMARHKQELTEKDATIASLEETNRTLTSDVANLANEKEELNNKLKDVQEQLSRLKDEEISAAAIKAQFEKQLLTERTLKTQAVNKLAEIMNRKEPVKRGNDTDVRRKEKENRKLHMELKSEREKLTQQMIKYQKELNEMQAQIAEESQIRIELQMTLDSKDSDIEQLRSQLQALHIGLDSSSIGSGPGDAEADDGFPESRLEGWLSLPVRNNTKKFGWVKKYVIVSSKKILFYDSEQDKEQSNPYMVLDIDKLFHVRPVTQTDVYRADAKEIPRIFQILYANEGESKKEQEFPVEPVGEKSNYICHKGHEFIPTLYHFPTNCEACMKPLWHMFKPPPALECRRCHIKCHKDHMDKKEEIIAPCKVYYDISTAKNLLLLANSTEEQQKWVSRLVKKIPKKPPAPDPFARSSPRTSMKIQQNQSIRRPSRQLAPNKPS
# Ribosomal protein S6 kinase alpha-2 (Homo sapiens), sequence (Q15349 whole entry): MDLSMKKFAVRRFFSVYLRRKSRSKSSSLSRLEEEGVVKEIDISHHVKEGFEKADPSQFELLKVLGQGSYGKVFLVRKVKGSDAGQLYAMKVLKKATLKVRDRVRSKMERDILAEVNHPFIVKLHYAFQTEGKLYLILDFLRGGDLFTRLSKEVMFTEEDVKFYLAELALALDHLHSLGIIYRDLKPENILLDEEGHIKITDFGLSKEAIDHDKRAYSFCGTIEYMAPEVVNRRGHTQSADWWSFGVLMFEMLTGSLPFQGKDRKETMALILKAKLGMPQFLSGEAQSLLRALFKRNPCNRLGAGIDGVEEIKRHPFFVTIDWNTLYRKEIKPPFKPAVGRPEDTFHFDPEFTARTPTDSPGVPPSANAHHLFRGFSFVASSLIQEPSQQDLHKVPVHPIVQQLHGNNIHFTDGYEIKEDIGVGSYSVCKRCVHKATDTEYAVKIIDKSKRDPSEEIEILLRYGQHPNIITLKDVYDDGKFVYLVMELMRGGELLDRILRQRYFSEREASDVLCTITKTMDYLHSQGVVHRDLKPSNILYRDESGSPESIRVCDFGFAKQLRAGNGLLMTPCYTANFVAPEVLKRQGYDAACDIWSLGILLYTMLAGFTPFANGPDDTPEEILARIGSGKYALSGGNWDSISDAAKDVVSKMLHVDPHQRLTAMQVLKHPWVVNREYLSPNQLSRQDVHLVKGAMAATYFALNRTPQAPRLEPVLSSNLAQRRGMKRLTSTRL
# Ribosomal protein S6 kinase alpha-6 (Homo sapiens), sequence (Q9UK32 whole entry): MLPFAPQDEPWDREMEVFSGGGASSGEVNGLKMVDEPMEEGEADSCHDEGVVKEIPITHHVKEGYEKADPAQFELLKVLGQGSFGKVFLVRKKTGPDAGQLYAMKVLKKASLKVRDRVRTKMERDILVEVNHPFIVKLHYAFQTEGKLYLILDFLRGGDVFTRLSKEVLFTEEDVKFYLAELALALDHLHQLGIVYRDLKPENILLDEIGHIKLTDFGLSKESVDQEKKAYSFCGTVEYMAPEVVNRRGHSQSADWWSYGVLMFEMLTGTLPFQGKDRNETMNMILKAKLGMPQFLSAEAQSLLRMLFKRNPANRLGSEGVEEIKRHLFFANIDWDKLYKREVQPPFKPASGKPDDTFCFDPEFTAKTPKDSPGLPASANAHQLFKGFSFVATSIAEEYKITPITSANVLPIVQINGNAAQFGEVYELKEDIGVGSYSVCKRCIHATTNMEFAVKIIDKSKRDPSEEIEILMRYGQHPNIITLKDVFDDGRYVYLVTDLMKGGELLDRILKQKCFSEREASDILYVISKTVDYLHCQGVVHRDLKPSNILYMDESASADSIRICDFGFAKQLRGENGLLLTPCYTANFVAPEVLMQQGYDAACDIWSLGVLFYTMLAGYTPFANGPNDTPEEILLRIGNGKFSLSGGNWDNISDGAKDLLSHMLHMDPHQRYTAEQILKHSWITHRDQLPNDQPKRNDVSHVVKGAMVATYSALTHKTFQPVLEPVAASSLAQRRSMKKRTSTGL
# Ribosomal protein S6 kinase alpha-3 (Homo sapiens), sequence (P51812 whole entry): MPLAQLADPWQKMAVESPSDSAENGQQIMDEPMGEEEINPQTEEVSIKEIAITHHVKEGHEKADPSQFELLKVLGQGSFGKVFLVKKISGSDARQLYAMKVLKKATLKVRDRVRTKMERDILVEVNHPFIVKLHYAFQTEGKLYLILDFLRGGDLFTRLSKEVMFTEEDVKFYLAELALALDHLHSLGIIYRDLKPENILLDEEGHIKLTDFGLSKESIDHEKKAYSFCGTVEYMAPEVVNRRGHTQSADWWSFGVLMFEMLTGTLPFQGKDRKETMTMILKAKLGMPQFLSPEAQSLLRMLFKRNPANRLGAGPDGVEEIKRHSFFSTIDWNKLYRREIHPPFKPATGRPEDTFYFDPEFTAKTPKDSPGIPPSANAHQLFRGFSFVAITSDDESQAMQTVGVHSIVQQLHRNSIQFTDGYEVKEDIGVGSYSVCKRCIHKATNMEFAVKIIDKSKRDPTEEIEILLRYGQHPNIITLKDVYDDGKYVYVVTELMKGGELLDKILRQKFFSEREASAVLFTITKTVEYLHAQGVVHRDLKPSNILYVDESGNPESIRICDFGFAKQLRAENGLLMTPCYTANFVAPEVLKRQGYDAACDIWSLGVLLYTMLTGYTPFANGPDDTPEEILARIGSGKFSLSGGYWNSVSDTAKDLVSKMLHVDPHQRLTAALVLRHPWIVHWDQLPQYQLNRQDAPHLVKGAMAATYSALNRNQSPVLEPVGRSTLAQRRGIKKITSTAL
Compound,inhibition [1],inhibition [2],inhibition [3],inhibition [4],inhibition [5],inhibition [6],inhibition [7],inhibition [8],inhibition [9],inhibition [10],inhibition [11],inhibition [12],inhibition [13],inhibition [14],inhibition [15],inhibition [16],inhibition [17],inhibition [18],inhibition [19],inhibition [20]
C[C@@H](Oc1cc(-n2cnc3ccc(OC[C@@H](O)CO)cc32)sc1C(N)=O)c1ccccc1Cl,1.42%,-0.36%,0.84%,0.36%,3.32%,1.35%,5.89%,-0.54%,3.27%,-0.4%,12.7%,1.2%,0.68%,1.68%,2.9%,-1.63%,0.55%,0.18%,5.73%,0.26%
CN(C)c1cc2c(Nc3ccc4c(cnn4Cc4ccccc4)c3)ncnc2cn1,2.38%,2.57%,3.89%,0.98%,3.04%,1.41%,2.13%,1.63%,3.42%,0.97%,1.71%,1.94%,2.27%,0.16%,-0.04%,1.86%,1.33%,2.65%,3.27%,1.84%
CCn1c(-c2nonc2N)nc2ccc(F)cc21,9.21%,5.67%,19%,4.37%,21%,2.79%,9.91%,2.93%,14%,1.56%,3.11%,4.63%,5.34%,0.38%,7.92%,4.43%,9.8%,5.34%,5.71%,4.08%
NC(=O)c1sc(-n2cnc3ccccc32)cc1OCc1ccccc1Br,3.15%,2.13%,3.77%,1.32%,3.02%,1.56%,2.97%,3.5%,4.96%,2.09%,5.17%,2.26%,2.46%,4.32%,4.07%,1.99%,2.42%,2.42%,4.09%,7.19%
O=C(Nc1ccc(Oc2ccc3[nH]c(NC(=O)c4ccco4)nc3c2)cc1)Nc1cc(C(F)(F)F)ccc1F,26.5%,4.21%,31.3%,1.39%,10.2%,1.5%,6.22%,5.27%,35.7%,0.96%,3.95%,0.67%,-0.62%,0.44%,2.52%,0.1%,-0.97%,1.07%,2.39%,1.95%
CCOc1nccc2c1nc(-c1nonc1N)n2CC,10.8%,4.9%,23.1%,5.34%,30%,3.74%,17.1%,5.7%,27.9%,1.8%,4.02%,4.63%,8.95%,4.13%,12.7%,6.9%,15.9%,3.1%,7.14%,2.19%
Nc1nccc(-c2c(-c3ccc(F)cc3)nn3cc(C(F)(F)F)ccc23)n1,-0.27%,-1.57%,0.18%,0.48%,0.53%,-0.83%,-1.02%,0.95%,0.63%,-1.83%,-1.48%,1.36%,0.06%,2.28%,-4.03%,3.01%,-3.28%,-1.23%,-0.36%,0.94%
O=C1Nc2ccccc2/C1=C/Nc1ccc2[nH]c(=O)[nH]c2c1,4.42%,3.76%,13.7%,3.61%,20.9%,2.19%,14.7%,4.19%,20.5%,2.19%,16.3%,5.08%,22.7%,1.44%,13.4%,3.83%,9.07%,6.25%,20%,4.32%
Cc1ccc(NC(=O)CC2CC2)cc1-c1ccc(C(=O)NCC2CC2)cc1,2.07%,3.27%,5.25%,1.91%,2.35%,0.73%,1.14%,1.88%,2.04%,1.16%,1%,2.06%,4.1%,4.31%,1.34%,2.72%,0.18%,1.98%,3.58%,1%
[O-][S+]1CCN(Cc2ccc(-c3ccc4ncnc(Nc5ccc(OCc6ccccc6)c(Cl)c5)c4c3)o2)CC1,1.73%,0.05%,0.91%,-1.27%,0.75%,-1.03%,0.82%,-1.2%,0.54%,-1.76%,-0.67%,2.48%,1.69%,-2.36%,1.12%,0.45%,1.38%,0.09%,1.19%,2.56%
Cc1nc(-c2ccccc2)n2nc(NCCCN3CCOCC3)ncc12,0.26%,2.1%,0.91%,1.44%,5.36%,2.6%,7.74%,3.24%,7.6%,2.39%,12.8%,2.86%,2.79%,2.32%,0.65%,0.22%,1.99%,2.89%,6.04%,3.08%
N#Cc1c(NC(=O)c2ccccc2F)sc2c1CCCC2,0.92%,-0.61%,0.55%,0.59%,1.03%,0.77%,2.33%,-0.49%,0.67%,-0.24%,0.41%,0.71%,0.65%,-4.27%,-5.49%,-2.68%,-2.69%,-0.84%,0.73%,1.26%
c1ccc(Nc2ncc(-c3ccccc3)o2)cc1,2.73%,4.11%,2.92%,2.02%,2.37%,0.46%,0.02%,3.77%,3.41%,2.12%,3.23%,2.66%,4%,2.47%,0.08%,4.53%,2.32%,2.6%,4.99%,7.1%
Cc1ccc(C(=O)NC2CC2)cc1-c1ccc2[nH]ncc2c1,6.16%,0.52%,16.1%,1.16%,1.93%,2.94%,4.97%,-0.94%,0.23%,-0.73%,-0.57%,-2.34%,-1.16%,-5.03%,-0.82%,-5.05%,1.68%,-1.87%,0.2%,0.12%
OCc1ccc(-c2nc(-c3ccccn3)c(-c3ccc4c(c3)OCO4)[nH]2)cc1,2.25%,3.74%,1.44%,1.38%,0.67%,0.79%,0.24%,2.72%,3.66%,1.53%,2.9%,3.65%,0.91%,1.37%,1.29%,3.28%,2.86%,3.68%,2.81%,2.09%
NS(=O)(=O)c1cccc(Nc2cc(-c3ccc(F)cc3)n[nH]2)c1,3.34%,3.4%,8.75%,3.22%,7.2%,2.09%,5.61%,2.21%,4.15%,1.89%,4.03%,3.81%,7.2%,3.76%,8.09%,3.81%,7.42%,3.82%,14.4%,2.4%
N#Cc1cccc(Nc2nccc(-c3cnn4ncccc34)n2)c1,5.33%,3.28%,12.4%,2.54%,7.07%,0.17%,4.03%,2.01%,4.16%,1.51%,8.8%,2.22%,10.4%,4.89%,5.14%,5.14%,7.33%,2.67%,10.4%,2.03%
Cc1ccc2c(c1)/C(=N/Nc1ccc(S(N)(=O)=O)cc1)C(=O)N2,2.75%,-0.99%,2.52%,0.21%,0.22%,0.34%,2.42%,0.05%,3.92%,1.62%,2.46%,0.97%,1.07%,1.13%,0.76%,-0.94%,-1.14%,1.77%,6.53%,0.59%
COc1cccc(-n2ncc3c(N/N=C/c4ccc(S(C)(=O)=O)cc4)ncnc32)c1,1.16%,1.71%,1.85%,1.45%,0.53%,1.53%,0.98%,1.87%,4.48%,0.99%,3.2%,3.81%,10.1%,6.74%,4.33%,-0.55%,2.6%,1.41%,2%,3.56%
c1ccc(Cc2nc3ccc(Nc4ncnc5ccccc45)cc3[nH]2)cc1,1.95%,2.34%,4.82%,2.52%,4.1%,0.88%,2.69%,1.07%,3.24%,0.96%,0.98%,1.05%,6.43%,1.59%,5.44%,2.24%,3.66%,3.03%,4.08%,-0.36%
CN(c1ccc(NC(=O)Nc2ccc(OC(F)(F)F)cc2)cc1)c1ccnc(Nc2cccc(S(N)(=O)=O)c2)n1,1.61%,-0.23%,3.48%,0.06%,0.25%,-0.29%,-0.29%,1.62%,2.2%,-0.26%,-0.89%,2.63%,1.43%,3.27%,4.82%,7.71%,2.44%,0.3%,1.3%,-1.16%
